BoNT A protease: inhibitors of Botulinum neurotoxin A light chain protease; hit rate 0.17% among 360,000; inhibition, % at 10 µM; multiplex microsphere protease substrate cleavage, flow cytometry; note: plate controls were buffer without enzyme for full effect and enzyme alone for no effect
Anthrax LF prot: blocks Bacillus anthracis lethal factor protease; multiplex microsphere protease cleavage assay, LF; P15917; inhibition, % at 10 µM; hit rate 0.12% among 360,000; note: plate controls were buffer without enzyme for full effect and enzyme alone for no effect
Target sequence (P15917 whole entry, looked up): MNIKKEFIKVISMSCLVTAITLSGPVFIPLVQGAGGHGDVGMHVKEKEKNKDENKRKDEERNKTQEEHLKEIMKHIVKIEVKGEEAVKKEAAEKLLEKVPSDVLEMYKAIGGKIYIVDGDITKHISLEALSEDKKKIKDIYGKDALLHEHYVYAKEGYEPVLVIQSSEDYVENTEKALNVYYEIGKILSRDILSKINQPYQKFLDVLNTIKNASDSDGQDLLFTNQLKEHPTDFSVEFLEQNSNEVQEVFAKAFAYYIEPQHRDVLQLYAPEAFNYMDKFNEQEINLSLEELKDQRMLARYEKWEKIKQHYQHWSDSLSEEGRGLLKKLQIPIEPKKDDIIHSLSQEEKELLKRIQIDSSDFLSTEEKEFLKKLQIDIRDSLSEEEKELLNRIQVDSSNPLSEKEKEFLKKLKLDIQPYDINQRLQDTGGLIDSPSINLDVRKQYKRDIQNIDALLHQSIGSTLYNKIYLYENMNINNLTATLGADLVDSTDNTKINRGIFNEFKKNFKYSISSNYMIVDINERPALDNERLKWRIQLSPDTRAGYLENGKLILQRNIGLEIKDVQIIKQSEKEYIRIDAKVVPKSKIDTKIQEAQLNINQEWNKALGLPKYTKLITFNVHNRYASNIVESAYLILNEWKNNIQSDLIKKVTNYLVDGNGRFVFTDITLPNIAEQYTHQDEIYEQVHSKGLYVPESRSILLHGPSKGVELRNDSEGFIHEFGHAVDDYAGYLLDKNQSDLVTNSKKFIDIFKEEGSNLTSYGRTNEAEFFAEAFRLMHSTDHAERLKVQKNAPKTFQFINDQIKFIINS
SSB-PriA inh: inhibitors of Klebsiella pneumoniae PriA binding to SSB C-terminal tail; AlphaScreen SSBct-PriA binding, biotinylated peptide; inhibition, % at 33 µM; hit rate 0.6% among 430,000; AID 1272365; in the data active = inhibition mostly above about 37%, no sharp cut-off; inactive = mostly below about 20%;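 note: plate controls were negative control peptide for no effect and reference peptide for full effect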
BoNT F protease: BoNT F light chain protease inhibition; inhibition, % at 10 µM; AID 588497; Multiplex microsphere protease cleavage assay, flow cytometry; hit rate 0.22% among 360,000; in the data active = inhibition above about 35%, passing the limit was not always enough; inconclusive = no clear call, values can overlap the other calls; note: plate controls were buffer without enzyme for full effect and enzyme alone for no effect
Autofluor counter: flagged as autofluorescent in microsphere protease counterscreen. hit rate 3.1% among 360,000. compound autofluorescence counterscreen, microsphere flow cytometry; hits give high values. fluorescence intensity (no concentration beside the values); in the data active = fluorescence intensity above about 16000; inconclusive = no clear call, values can overlap the other calls
* = called active by the depositor; ? = inconclusive; . = not tested or not shown. Rows were chosen to be rich in hits. Some 3.1% of all compounds tested hit in one or more screens of this group. Cut-off read from the data, not from the text of the source, unless noted: active = inhibition above about 30%; inconclusive = no clear call, values can overlap the other calls; inactive = below that.

SMILES	BoNT A protease	Anthrax LF prot	SSB-PriA inh	BoNT F protease	Autofluor counter
Cc1cc(NC(=O)C(=O)NCC(c2ccco2)N(C)C)no1 (stereo not drawn)	.	.	-9	.	.
COc1ccc(NS(=O)(=O)c2cc(-c3nnnn3C)ccc2OC)cc1	6	-14	-1	10	18825*
Cc1ccccc1Cc1c(C)nc2c(C(=O)NCc3ccco3)cnn2c1C	-4	-4	-8	-5	17104*
O=C(CC(c1ccccc1)c1ccccc1)Nc1cnoc1	.	.	-18	.	.
O=C(Nc1nc(-c2ccccn2)cs1)c1ccccc1C(F)(F)F	.	.	88*	.	.
NNC(=O)c1n[nH]c2c1CCC2	.	.	-15	.	.
FC(F)(F)c1cnc(C(c2ccccn2)c2ncn[nH]2)c(Cl)c1 (stereo not drawn)	0	-2	77*	6	4727
O=C(Nc1nnc(CCS(=O)(=O)c2ccccc2)o1)c1ccc2c(c1)OCCO2	.	.	-22	.	.
COc1ccc(-c2ccnc3nc(N4CCN(c5ccccc5)CC4)nn23)cc1	?	-11	-12	-2	22429*
Cn1nc(N2CCC(C(=O)Nc3nc(-c4ccccn4)cs3)CC2)ccc1=O	.	.	6	.	.
Cc1cc(-c2nnc(NC(=O)CCSc3ccc(F)cc3)o2)nn1C	.	.	3	.	.
Cc1ccc(N(CC(=O)NCC2CCCO2)S(=O)(=O)c2ccc(Cl)cc2)cc1C (stereo not drawn)	-2	-2	-12	0	5621
O=C(c1ccc2nsnc2c1)N1CCC(Oc2cccnn2)CC1	.	.	0	.	.
O=C(/C=C/c1cccs1)Nc1nc(-c2ccccn2)cs1	.	.	66*	.	.
COc1cccc(CCC(=O)N(C)C2CCCN(Cc3ccccc3F)C2)c1 (stereo not drawn)	3	-11	-15	36*	3255
COc1ccccc1CNC(=O)c1cnccn1	-3	-6	-7	-4	17158*
CCCCOc1ccc(-c2cc3c(SCC(C)C)nccn3n2)cc1	.	.	-10	.	.
Cc1ccc(Cl)c(OCCCCN(C)Cc2ccccc2)c1	?	-3	-24	-3	22668*
COc1ccc(OC)c(S(=O)(=O)Nc2ccc3c(c2)OCC(C)(C)C(=O)N3)c1	.	.	-3	.	.
COc1cccc(-c2cc(C(F)(F)F)nc(-n3cc(C)cn3)n2)c1	-2	-1	-3	-12	4918
O=C(NCc1cccs1)C(=O)NCc1ccccc1Cl	.	.	-10	.	.
Cc1cc(C)n(CC(O)COc2ccccc2)n1 (stereo not drawn)	1	0	-8	8	9794
CCS(=O)(=O)Nc1ccc2c(c1)N(C(=O)C1CCCO1)CC2 (stereo not drawn)	.	.	-5	.	.
COc1ccc(NC(=O)c2ccccc2C)c(OC)c1	-1	-2	-14	2	16437*
Cc1cc2ncc(CCCNC(=O)Cn3cccc3)cn2n1	.	.	0	.	.
SMILES	BoNT A protease	Anthrax LF prot	SSB-PriA inh	BoNT F protease	Autofluor counter
COc1cccc(-c2cc(C(=O)NCCN3CCOCC3)no2)c1	-3	0	-20	-5	17375*
O=C(CN1CCCCCCC1)NN=Cc1ccc(F)cc1F	.	.	-2	.	.
Nc1ccc(C(=O)c2ccc3c(c2)OCCO3)cc1N	0	0	19	-6	21110*
Oc1ccc2ccccc2c1/C=N/n1cnnc1	2	-2	.	2	22040*
CCOC(=O)N1CCc2nc(NC(=O)COc3ccc(F)cc3)sc2C1	.	.	-5	.	.
c1ccc(N2CCN(c3ccccc3)C2c2cccs2)cc1	-1	-2	-9	-7	22528*
COC(=O)[C@H](Cc1ccccc1)NC(=O)N1CCN(Cc2ccccc2)CC1	0	1	4	-2	23718*
Cc1c(C(=O)N2CCCc3ccccc32)oc2ccc(S(=O)(=O)N3CCOCC3)cc12	-2	-1	7	-6	16777*
COc1ccccc1-c1nc(C#N)c(N2CCN(c3cccc(Cl)c3)CC2)o1	-5	-6	24	-7	25154*
Cn1c(=O)c2[nH]c(-c3cccnc3)nc2n(C)c1=O	1	-2	-6	0	21912*
CCSc1nnc(NC(=O)C(C(F)(F)F)C(F)(F)F)s1	-1	-1	-2	-2	23475*
O=C(NCCn1ncc2c(N3CCN(Cc4ccccc4)CC3)ncnc21)C12CC3CC(CC(C3)C1)C2	.	.	-10	.	.
O=C1C2C3C=CC(C3)C2C(=O)N1CN(Cc1ccccc1)CN1C(=O)C2C3C=CC(C3)C2C1=O (stereo not drawn)	-1	-1	-20	-2	16805*
Cc1ccc(NC(=O)CSc2n[nH]c(-c3ccccn3)n2)cc1	0	0	97*	-8	5411
Cc1ccc(Cn2c(SCC(=O)Nc3ncn[nH]3)nc3ccccc3c2=O)cc1	.	.	90*	.	.
CCN(CC)CC(C)CNC(=O)CC(C(=O)N1CCc2ccccc21)n1ccnc1 (stereo not drawn)	-1	-3	-11	-10	11413
O=C(c1ccc(Br)cc1)N1CCCCC(c2ccc(F)cc2)C1 (stereo not drawn)	.	.	-15	.	.
COc1ccc(S(=O)(=O)Nc2cccc(-c3csc4nc(C)cc(=O)n34)c2)cc1C	.	.	4	.	.
CCCOc1ccc(-c2nn(-c3ccccc3)cc2/C=C2\SC(=N)NC2=O)cc1C	.	.	13	.	.
COC(=O)C1=NN(c2ccccc2)C2(S1)SC(C(C)=O)=C(C)N2c1ccccc1 (stereo not drawn)	-1	0	5	-9	4177
CCC(Sc1nc2sc(C(=O)OC)c(C)c2c(=O)n1N)C(=O)N(CC)CC (stereo not drawn)	2	-6	-4	1	21202*
CCOC(=O)Cc1csc(NC(=O)CN2CC(c3nc(-c4ccccc4OC)no3)C2)n1	.	.	0	.	.
CCCC(=O)N1CCc2cc(OC)c(OC)cc2C1c1cc2cc3c(cc2[nH]c1=O)OCO3 (stereo not drawn)	0	0	-19	-3	10150
COC(=O)c1cccc(NC(=O)c2ccco2)c1	1	6	1	2	2465
Cc1ccc2c3c(cccc13)-c1ccccc1C2=O	74*	44*	-11	28	6102
SMILES	BoNT A protease	Anthrax LF prot	SSB-PriA inh	BoNT F protease	Autofluor counter
CCc1ccccc1OCC(=O)NC1CCCC1	1	0	-10	0	23047*
O=C(NNC(=O)c1ccco1)c1cccc(Br)c1	5	5	-3	10	5572
Cn1c(=O)n(Cc2ccccc2)c(=O)c2c1nc1n2CCCN1CCc1ccccc1	?	-5	4	-3	23593*
CCN1CCN(S(=O)(=O)c2cc(OC)ccc2OC)CC1	0	-1	-11	-3	24223*
CSc1cccc(NC(=O)C2CCCN(S(=O)(=O)c3ccc(F)cc3)C2)c1 (stereo not drawn)	0	-2	-4	-11	4597
Cc1snc(SCC(=O)c2ccc(Cl)cc2)c1C#N	?	1	-52	-2	22846*
NC(=O)c1ccc(NC(=O)CCCn2nc(-c3ccc(F)cc3)ccc2=O)cc1	.	.	-5	.	.

Screening data: PubChem, several laboratories
